The nature of this experiment: growth inhibition of WT strain, primary screen, mitochondrial fusion inhibitor project, WT and mutant strains, chemical genetic (AID 1362). The settings on record: mitochondrial fusion phenotypic screen, at 10 µM.
[1] abbreviates: WT strain, growth inhibition, stronger effect = higher value.

In all, about 190,000 compounds went through this assay and about 4,000 (2.1%) were called active. No stated cut-off is given here; in the data, active means inhibition above about 58%; inactive means the rest, inconclusive results apart; tested in S. cerevisiae. Only a selection was taken, and actives are over-represented in it overall.

In the case of `CC(C)(CNC(=O)c1cc(=O)[nH]c2ccccc12)N1CCOCC1`, the inhibition reads like this: under setting [1], -13.2% (inactive); (mutant strain inhibition) -2.01%.
Regarding `COc1cccc2sc(N(CCCN(C)C)C(=O)C(c3ccccc3)c3ccccc3)nc12`, the inhibition under setting [1] is 96.8% (active) and the inhibition (mutant strain inhibition) was determined as 88.8%.
As for `CC(Sc1nncn1C)C(=O)Nc1cc(C(F)(F)F)ccc1N1CCOCC1` (stereo not given), the inhibition under setting [1] is -29% (inactive) and the inhibition (mutant strain inhibition) came out at -7.18%.
For the molecule `COc1ccc(NC(=O)CCNS(=O)(=O)c2ccc3c(c2)c(=O)n(C)c(=O)n3C)cc1OC`, the inhibition was -9.99% (inactive) under setting [1] and 2.95% (mutant strain inhibition).
The like results for `COCCNc1nc2nonc2nc1N1CCCC1c1nccs1` (stereo not given) were, in that order, 17.4% (inactive) and 12.6%.
Turning to `Cc1ccnc(N2CCC(C(=O)NC3CCCCCC3)CC2)n1`, the inhibition runs as follows: under setting [1], -13.5% (inactive); (mutant strain inhibition) -18.9%.
`O=C(COC(=O)c1ccc(O)cc1)Nc1nccs1`: the inhibition under setting [1] was -7.58% (inactive) and the inhibition (mutant strain inhibition) was 1.79%.
As to `COc1ccccc1CNC(=O)CNC(=O)c1cn(-c2ccccc2OC)c(=O)c2ccccc12`, the inhibition is -8.54% (inactive) under setting [1] and 3.48% (mutant strain inhibition).
For the molecule `O=C(CN1CCN(S(=O)(=O)c2ccc(Cl)s2)CC1)NCc1ccc(Cl)cc1`, the inhibition by setting is: under setting [1], 61.7% (active); (mutant strain inhibition) -2.81%.
For the molecule `Cc1ccc(NC(=O)CSc2nnc(-c3cnccn3)n2Cc2ccco2)cc1C`, the inhibition is, setting by setting: under setting [1], -14.2% (inactive); (mutant strain inhibition) -7.75%.
For `CC(=O)C1=C(O)C(=O)N(c2cccnc2)C1c1ccc([N+](=O)[O-])cc1` (stereo not given), the inhibition by setting is: under setting [1], 2.65% (inactive); (mutant strain inhibition) -8.89%.
Take `COc1ccc(C(=O)NNC(=O)c2cc(C)[nH]n2)cc1`: the inhibition under setting [1] is -20% (inactive) and the inhibition (mutant strain inhibition) stood at -23.8%.
For the molecule `COC(=O)C1=C(C)N(C(C)c2ccccc2)C(=O)/C1=C\c1ccco1` (stereo not given), the inhibition is 58.3% (active) under setting [1] and -4.58% (mutant strain inhibition).
Regarding `Cc1cc(C(=O)CCl)c(C)n1CC1COc2ccccc2O1` (stereo not given), the inhibition by setting is: under setting [1], 7.72% (inactive); (mutant strain inhibition) 25.4%.
Consider `COc1cccc(/C=N/Nc2cc(C)nc(-c3ccccc3O)n2)c1O`, for which the inhibition was 51.6% (inactive) under setting [1] and 48.3% (mutant strain inhibition).
As to `Cc1cccc(NC(=S)NCCN(C2CCCCC2)C2CCCC2)c1`, the inhibition is, setting by setting: under setting [1], 6.36% (inactive); (mutant strain inhibition) -17.7%.
The like results for `O=C(CN1CCCCC1)Nc1ccccc1Cl` were, in that order, -11.8% (inactive) and 3.7%.
In the same order, the values of `CN(C)c1ccc(C=NCCc2ccc(S(N)(=O)=O)cc2)cc1` are -3.5% (inactive) and -12.7%.
The like results for `CC(C)NC(=S)NN=C1CCCCCCCCCCC1` were, in that order, 69.5% (active) and 53.1%.
With `Cc1nc(SCC(=O)Nc2cc(C)on2)c2c3c(sc2n1)CCCC3`, the inhibition is, setting by setting: under setting [1], 21.1% (inactive); (mutant strain inhibition) 31.1%.
Consider `COc1ccc(Cn2nnc3c(=O)[nH]c(C4CCN(C(=O)c5ccccc5Cl)CC4)nc32)cc1`, for which the inhibition runs as follows: under setting [1], 94.1% (active); (mutant strain inhibition) 34.6%.
In the same order, the values of `CCOC(=O)C(C)Sc1nc2ccccc2c(=O)n1CC1CCCCC1` (stereo not given) are 21.8% (inactive) and -3.67%.
Consider `O=C(C(=O)N1CCc2ccccc2C1)c1c[nH]c2ccccc12`, for which the inhibition runs as follows: under setting [1], 12.7% (inactive); (mutant strain inhibition) -9.54%.
Regarding `O=C(NCCOc1ccccc1)c1ccccc1`, the inhibition under setting [1] was 3.33% (inactive) and the inhibition (mutant strain inhibition) is 5.23%.
Regarding `COc1ccccc1CSc1ncc(-c2ccc([N+](=O)[O-])cc2)[nH]1`, the inhibition is 63.4% (active) under setting [1] and 30.7% (mutant strain inhibition).
On to `CC1CN(/C=C/C(=O)C(F)(F)F)CC(C)O1` (stereo not given), for which the inhibition under setting [1] was -25.3% (inactive) and the inhibition (mutant strain inhibition) was determined as 4.39%.
In the case of `CN(NC(=O)C1CC(=O)N(c2ccccc2)C1)C1=NS(=O)(=O)c2ccccc21` (stereo not given), the inhibition is -6.62% (inactive) under setting [1] and 8.77% (mutant strain inhibition).
For `COc1cc(NC(=O)c2cccnc2SC)cc(OC)c1`, the inhibition under setting [1] is -8.4% (inactive) and the inhibition (mutant strain inhibition) worked out at -8.46%.
In the same order, the values of `C=CCn1c(SCc2nnc(-c3ccccc3)o2)nnc1C(O)c1ccccc1` (stereo not given) are -11.7% (inactive) and -5.65%.
`CCCn1c(C(O)c2ccc(OCC)cc2)nc2ccccc21` (stereo not given): the inhibition reads like this: under setting [1], 16.9% (inactive); (mutant strain inhibition) 18.6%.
`CCC(=O)Nc1cc(C(F)(F)F)ccc1N1CCCC1`: the inhibition is -15.6% (inactive) under setting [1] and 12.5% (mutant strain inhibition).
Consider `CN(C)c1ccc(/C=N/NC(=O)C(O)c2ccc(Br)cc2)cc1` (stereo not given), for which the inhibition is, setting by setting: under setting [1], -4.38% (inactive); (mutant strain inhibition) 1.15%.
With `Brc1ccc(CSc2ccc(-c3ccco3)nn2)cc1`, the inhibition is 12.2% (inactive) under setting [1] and -1.7% (mutant strain inhibition).
As to `Cc1ccnc(NC(=O)CCC(=O)N(CC(=O)NCc2ccccc2)Cc2ccco2)c1`, the inhibition reads like this: under setting [1], -6.89% (inactive); (mutant strain inhibition) 16.9%.
Consider `O=C(CCN1C(=O)c2ccccc2C1=O)Nc1ccncc1`, for which the inhibition under setting [1] is 2.36% (inactive) and the inhibition (mutant strain inhibition) was -2.76%.
In the same order, the values of `COc1ccccc1N1CCN(CC(=O)NCCc2ccc(S(N)(=O)=O)cc2)CC1` are -0.9% (inactive) and 3.52%.
As for `O=C(OCC(=O)c1cccs1)C1=COCCO1`, the inhibition reads like this: under setting [1], 9.96% (inactive); (mutant strain inhibition) 20.9%.
Take `Cc1ccc(C)c(NC(=S)NNC(=S)Nc2ccc(C(C)C)cc2)c1`: the inhibition was 71.3% (active) under setting [1] and 24.5% (mutant strain inhibition).
`Cc1[nH]n(-c2cccc(Cl)c2)c(=O)c1-c1ccc(Cl)cc1`: the inhibition is 81.8% (active) under setting [1] and 74.9% (mutant strain inhibition).
Turning to `O=C(COC(=O)Cc1ccc(Br)cc1)Nc1c(F)c(F)c(F)c(F)c1F`, the inhibition was 19.9% (inactive) under setting [1] and 7.41% (mutant strain inhibition).
With `Fc1ccc(N2N=C(c3cccs3)CC2c2ccco2)c(F)c1` (stereo not given), the inhibition reads like this: under setting [1], 70.8% (active); (mutant strain inhibition) 10.1%.
In the same order, the values of `CCC(=O)Nc1nc2ccccc2n1Cc1ccccc1C` are 32.7% (inactive) and 38.1%.
With `Cc1cnc(C(=O)OCC(=O)NCCCc2ccccc2)cn1`, the inhibition was 14.9% (inactive) under setting [1] and 3.19% (mutant strain inhibition).
With `CCOC(=O)c1c(C)[nH]c2c1-c1ccccc1C(=O)C2=O`, the inhibition by setting is: under setting [1], 46.9% (inactive); (mutant strain inhibition) 15%.
The like results for `CC(C)Oc1ccc(CCc2n[nH]c(=S)n2Cc2ccccc2)cc1` were, in that order, 13.3% (inactive) and 0.86%.
On to `Cc1ccc2nc(C)cc(N/N=C/c3ccc(F)cc3)c2c1`, for which the inhibition runs as follows: under setting [1], 6.16% (inactive); (mutant strain inhibition) 21%.
As for `O=C(CCCn1c(=O)c2sccc2n(CC(=O)NCC2CCCO2)c1=O)NCc1ccco1` (stereo not given), the inhibition is, setting by setting: under setting [1], 2.48% (inactive); (mutant strain inhibition) 3.2%.
The like results for `Clc1ccc(COn2c(-c3ccc(Cl)cc3Cl)nc3ncccc32)cc1` were, in that order, 73.2% (active) and 48.6%.
On to `O=C(Cn1c(N2CCN(C/C=C/c3ccccc3)CC2)nc2ccccc21)c1ccccc1`, for which the inhibition is, setting by setting: under setting [1], 45.1% (inactive); (mutant strain inhibition) 41.5%.
Turning to `S=C(NCc1ccc(Cl)cc1)NC12CC3CC(CC(C3)C1)C2`, the inhibition runs as follows: under setting [1], -4.06% (inactive); (mutant strain inhibition) 3.59%.
Consider `COc1ccccc1NC(=O)C1=C(C)Nc2nnnn2C1c1cccc(Br)c1` (stereo not given), for which the inhibition is -12.6% (inactive) under setting [1] and -7.01% (mutant strain inhibition).
Take `Cc1ccc(C)c(NC(=S)NNC(=O)c2csc(C)c2)c1`: the inhibition reads like this: under setting [1], -2.09% (inactive); (mutant strain inhibition) -14.4%.
In the case of `O=S(=O)(Cc1ccccc1)c1nc2ccccc2n1Cc1ccccn1`, the inhibition reads like this: under setting [1], 23.5% (inactive); (mutant strain inhibition) 10.5%.
For the molecule `COc1cc(NC(=S)NCCSc2ccc(C)cc2)cc(OC)c1`, the inhibition was 71.4% (active) under setting [1] and 51.4% (mutant strain inhibition).
Take `CCN1CCN(CC(=O)c2cc(OC)c(OC)c(OC)c2)CC1`: the inhibition is, setting by setting: under setting [1], -2.06% (inactive); (mutant strain inhibition) -0.71%.

The values above are taken from PubChem BioAssay AID1362 (SRMLSC, 2008).
